These results are taken from PubChem BioAssay (Tox21).

Values joined by “and” are separate entries in the source; they are usually repeats but may differ in a detail not shown here. Equal values may be shown once. Records with an inconclusive call do not appear. Where a structure was tested more than once in an assay, its records may differ in their call. Active and inactive are the calls of the source. Unless noted, calls follow the shape of the full dose curve.

Test [1] is described as follows: Nuclear factor erythroid 2-related factor 2/antioxidant responsive element (Nrf2/ARE) small molecule agonists: qHTS cell viability counter screen in human keratinocytes (AID 1919968; active = well fitted curve in the direction sought with a large enough effect in the repeat runs; an effect the other way counts as inactive or inconclusive; also: nearly all actives have a fitted effect of over 55% in size; also: potency is read from the fitted curve at half-maximal effect). The essentials:
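Cells of the KeratinoSens line were plated at 1,500 per well and left for 5 h before compound transfer from DMSO stocks. After a 23 h incubation (37 C, 5% CO2), CellTiter-Fluor was added. Signal was taken as fluorescence intensity 1 h later.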
In general terms: qHTS replaces the single test concentration by a dilution series.

Test [2] in a line: Nuclear factor erythroid 2-related factor 2/antioxidant responsive element (Nrf2/ARE) small molecule agonists: luciferase reporter gene qHTS assay in human keratinocytes (AID 1919969; also: nearly all actives have a fitted effect of over 35% in size; also: potency is read from the fitted curve at half-maximal effect). (In a reporter assay the amount or activity of a reporter protein is the signal.)
The target in test [3] is Gonadotropin-releasing hormone receptor (Homo sapiens) (UniProt P30968). The test is described as follows: Human gonadotropin-releasing hormone receptor (GnRHR) small molecule agonists, calcium flux assay in GnRHR-HEK293 cells (AID 1920063). Also: nearly all actives have a fitted effect of over 35% in size. Also: potency is read from the fitted curve at half-maximal effect. The essentials:
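Compounds dissolved in DMSO are pin-transferred onto dye-loaded GnRHR-HEK293 cells, which were seeded 18 h before at 37 C/5% CO2. Calcium signal is read as fluorescence intensity at 1 s intervals for 3 min.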
For orientation: Calcium flux is commonly read through the fluorescence of an indicator in the cells.

For test [4], the target named is KiSS-1 receptor (Homo sapiens) (UniProt Q969F8). In words: Human kisspeptin (KISS1R) small molecule agonists, calcium flux assay in KISS1R-HEK293 cells (AID 1920064; active = well fitted curve in the direction sought with a large enough effect in the repeat runs; an effect the other way counts as inactive or inconclusive). The essentials:
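Cell line: HEK293, stable human KISS1R. Dye loading 1 h at 37 C after 18 h culture. Read: kinetic fluorescence, 480/540 nm, 3 min at 1 s intervals.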

A short description of test [5]: G protein-coupled receptor (GPCR) small molecule agonists, calcium flux assay: HEK293 wild type cell line counter screen (AID 1920065). A digest of the protocol: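 Tox21 10K compounds, 15 concentrations each in triplicate, pin-transferred in DMSO onto dye-loaded cells; kinetic read at 480/540 nm for 3 min, 1 s intervals.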
The nature of test [6]: p53 small molecule agonists, cell-based qHTS assay with human liver microsomes: qHTS cell viability counter screen (AID 1963579). Also: nearly all actives have a fitted effect of over 45% in size. Also: potency is read from the fitted curve at half-maximal effect. The essentials:
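p53RE-bla cells (4,000/well) were pre-incubated 5 h at 37 C, then given compounds in DMSO plus human liver microsomes (0.5 mg/mL final) and NADPH (0.5 mg/mL final) for 16 h at 37 C. Viability was read by CellTiter-Glo luminescence.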

A short description of test [7]: p53 small molecule agonists, cell-based qHTS assay with rat liver microsomes: qHTS cell viability counter screen (AID 1963580). Also: nearly all actives have a fitted effect of over 45% in size. Also: potency is read from the fitted curve at half-maximal effect. A digest of the protocol: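 Luminescent ATP readout (CellTiter-Glo, 30 min at room temperature) reports viability of p53RE-bla HCT-116 cells after 16 h at 37 C with test compounds under metabolic activation by rat liver microsomes and NADPH at 0.5 mg/mL final each.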

Test [8] can be described thus: p53 small molecule agonists, cell-based qHTS assay: qHTS cell viability counter screen (AID 1963581). Also: nearly all actives have a fitted effect of over 45% in size. The essentials:
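ATP content measured by luminescence in HCT-116 p53RE-bla cells treated 16 h at 37 C, same wells as the reporter screen.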

Test [9] addresses 5-hydroxytryptamine receptor 2A (Homo sapiens) (UniProt P28223). In words: 5-hydroxytryptamine receptor 2A (HTR2A) small molecule antagonists, cell-based qHTS assay (AID 1963586). Also: nearly all actives have a fitted effect of over 45% in size. The essentials: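 CHO cells stably expressing human HTR2A were plated for 18 h at 37 C, then loaded with calcium dye for 1 h. Compounds were preincubated 5 min at room temperature before DOI (4 nM solution) was added. Kinetic fluorescence was read for 3 min.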

Test [10] shares this target. The test is described as follows: 5-hydroxytryptamine receptor 2A (HTR2A) small molecule agonists, cell-based qHTS assay (AID 1963587). Also: nearly all actives have a fitted effect of over 30% in size. Also: potency is read from the fitted curve at half-maximal effect. A digest of the protocol:
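HTR2A-CHO cells, plated 18 h at 37 C/5% CO2, dye-loaded 1 h at 37 C; compounds in DMSO added by pin tool (agonist mode). Intracellular calcium flux read as kinetic fluorescence on FDSS over 2 min at 1 s intervals.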

For test [11], the target named is Muscarinic acetylcholine receptor M1 (Homo sapiens) (UniProt P11229). In words: Cholinergic receptor muscarinic 1 (CHRM1) small molecule antagonists, cell-based qHTS assay (AID 1963588). Also: nearly all actives have a fitted effect of over 40% in size. Also: potency is read from the fitted curve at half-maximal effect. A digest of the protocol: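 Compounds were tested at 15 concentrations in three independent runs. Dye-loaded CHRM1-CHO cells were exposed 5 min at room temperature before stimulation by acetylcholine added at 50nM. Intracellular calcium was read kinetically on FDSS for 3 min.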
Muscarinic acetylcholine receptor M1 (Homo sapiens), sequence (P11229 whole entry, looked up): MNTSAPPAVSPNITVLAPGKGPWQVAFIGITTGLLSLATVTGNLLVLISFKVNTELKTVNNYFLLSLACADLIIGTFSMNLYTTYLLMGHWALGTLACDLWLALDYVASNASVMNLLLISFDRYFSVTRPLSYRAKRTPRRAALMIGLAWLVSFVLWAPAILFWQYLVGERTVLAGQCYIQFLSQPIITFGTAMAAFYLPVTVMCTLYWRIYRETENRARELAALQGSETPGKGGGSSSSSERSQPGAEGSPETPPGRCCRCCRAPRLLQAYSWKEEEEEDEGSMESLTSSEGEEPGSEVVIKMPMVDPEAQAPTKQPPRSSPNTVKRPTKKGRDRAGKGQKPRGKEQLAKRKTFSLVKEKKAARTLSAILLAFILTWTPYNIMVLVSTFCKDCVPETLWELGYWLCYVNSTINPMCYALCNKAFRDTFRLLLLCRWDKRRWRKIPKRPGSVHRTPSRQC

For test [12] the target is unchanged. In words: Cholinergic receptor muscarinic 1 (CHRM1) small molecule agonists, cell-based qHTS assay (AID 1963589). Also: nearly all actives have a fitted effect of over 35% in size. The essentials:
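Homogeneous fluorescence calcium flux, agonist mode. Human M1-expressing CHO cells; compound dosed at 15 concentrations, three independent runs; signal sampled every 1 sec.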

Test [13] is described as follows: cAMP Responsive Elements (CRE) small molecule agonists, cell-based qHTS assay (AID 1963590). A digest of the protocol: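 HEK 293T cells stably bearing CRE-bla were plated at 2,000 cells per well and rested 18 h. Compounds, positive controls or DMSO were added for 3 h at 37 C. LiveBLAzer B/G substrate was then loaded for 2 h at room temperature.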
The nature of test [14]: cAMP Responsive Elements (CRE) small molecule antagonists, cell-based qHTS assay (AID 1963591; active = well fitted inhibition curve with a large enough effect in the signal ratio in the repeat runs, not every such curve was filed as active; the % refers to the signal ratio). The essentials:
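First, CRE-bla HEK293T cells settled 18 h at 37 C. Next, compound and 0.25 uM final NKH477 were applied for 3 h. Last, LiveBLAzer B/G substrate was loaded for 2 h at room temperature.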

Test [15] has as its target Beta-2 adrenergic receptor (Homo sapiens) (UniProt P07550). In words: Adrenergic beta2 receptor (ADRB2) small molecule antagonists, cell-based qHTS assay (AID 1963592). Also: series mostly up to about 92 µM; nearly all actives have a fitted effect of over 50% in size. The essentials:
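Assay format: CHO-ADRB2 cells, 18-20hr seeding at 37C/5% CO2, then compound plus 1nM isoproterenol agonist mix for 0.5hr RT. Homogeneous time-resolved fluorescence cAMP detection after 1hr, expressed as 665/615 nm ratio.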

For test [16] the target is unchanged. In words: Adrenergic beta2 receptor (ADRB2) small molecule agonists, cell-based qHTS assay (AID 1963593).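 Also: CHO cells stably overexpressing human ADRB2.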 The essentials:
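CHO cells stably over-expressing ADRB2 were plated overnight at 37C, then dosed with compounds plus a stimulation mix containing 100uM IBMX and 25uM Ro-20-1724 for 0.5hr at room temperature. cAMP was measured by HTRF competition, 1hr.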

In test [17] the target is D(2) dopamine receptor (Homo sapiens) (UniProt P14416). In words: Dopamine D2 receptor (DRD2) small molecule agonists, cell-based qHTS assay (AID 1963594). Also: nearly all actives have a fitted effect of over 35% in size. A digest of the protocol:
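HEK293 cells stably expressing DRD2 were cultured 24 h at 37 C, then given Ro20-1724 (0.1 mM final) and compounds for 10 min at room temperature. NKH477 (200nM) was then added for 30 min. cAMP was read by HTRF.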

Test [18] has the same target. In words: Dopamine D2 receptor (DRD2) small molecule antagonists, cell-based qHTS assay (AID 1963595; active = well fitted inhibition curve with a large enough effect in the signal ratio in the repeat runs, with a control signal flat; the % refers to the signal ratio). The essentials:
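Readout: HTRF cAMP, cAMP-d2 competing with cellular cAMP for anti-cAMP cryptate, read after 1 h. Cells: DRD2-HEK293. Conditions: 0.1 mM Ro20-1724, 12 nM quinpirole, 200 nM NKH477, 30 min RT.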

A short description of test [19]: p53 small molecule agonists, cell-based qHTS assay with rat liver microsomes (AID 1963578). A digest of the protocol:
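p53RE-bla cells were exposed to compounds together with rat liver microsomes (0.5 mg/mL final) and NADPH (0.5 mg/mL final) for 16 h at 37 C, then read by LiveBLAzer beta-lactamase fluorescence after 2 h at room temperature.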

Test [20] in a line: p53 small molecule agonists, cell-based qHTS assay (AID 1963582; active = well fitted activation curve with a large enough effect in the signal ratio in the repeat runs, not every such curve was filed as active; the % refers to the signal ratio). The essentials: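 16 h compound exposure (37 C) of p53 response element–bla cells, preceded by 5 h recovery at 37 C/5% CO2; read-out via LiveBLAzer B/G FRET substrate, 2 h RT, fluorescence intensity.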

KiSS-1 receptor (Homo sapiens), sequence (Q969F8 whole entry, looked up): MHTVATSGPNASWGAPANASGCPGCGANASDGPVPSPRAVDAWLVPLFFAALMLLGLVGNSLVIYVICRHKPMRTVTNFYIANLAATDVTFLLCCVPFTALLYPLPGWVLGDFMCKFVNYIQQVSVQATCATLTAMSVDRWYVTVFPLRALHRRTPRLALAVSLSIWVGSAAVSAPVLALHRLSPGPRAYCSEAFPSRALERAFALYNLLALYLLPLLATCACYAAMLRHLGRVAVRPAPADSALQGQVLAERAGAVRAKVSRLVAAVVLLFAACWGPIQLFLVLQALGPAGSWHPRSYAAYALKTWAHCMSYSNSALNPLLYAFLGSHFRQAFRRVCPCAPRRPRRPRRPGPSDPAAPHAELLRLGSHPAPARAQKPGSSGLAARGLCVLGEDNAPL
Gonadotropin-releasing hormone receptor (Homo sapiens), sequence (P30968 whole entry, looked up): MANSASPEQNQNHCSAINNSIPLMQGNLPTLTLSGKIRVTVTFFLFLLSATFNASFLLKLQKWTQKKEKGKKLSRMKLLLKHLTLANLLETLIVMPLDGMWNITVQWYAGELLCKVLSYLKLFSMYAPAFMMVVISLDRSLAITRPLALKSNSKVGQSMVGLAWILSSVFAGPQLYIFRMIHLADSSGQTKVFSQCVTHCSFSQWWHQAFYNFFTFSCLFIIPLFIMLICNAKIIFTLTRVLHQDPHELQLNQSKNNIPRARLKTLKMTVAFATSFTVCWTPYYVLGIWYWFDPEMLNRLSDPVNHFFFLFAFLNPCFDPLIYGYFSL
Beta-2 adrenergic receptor (Homo sapiens), sequence (P07550 whole entry, looked up): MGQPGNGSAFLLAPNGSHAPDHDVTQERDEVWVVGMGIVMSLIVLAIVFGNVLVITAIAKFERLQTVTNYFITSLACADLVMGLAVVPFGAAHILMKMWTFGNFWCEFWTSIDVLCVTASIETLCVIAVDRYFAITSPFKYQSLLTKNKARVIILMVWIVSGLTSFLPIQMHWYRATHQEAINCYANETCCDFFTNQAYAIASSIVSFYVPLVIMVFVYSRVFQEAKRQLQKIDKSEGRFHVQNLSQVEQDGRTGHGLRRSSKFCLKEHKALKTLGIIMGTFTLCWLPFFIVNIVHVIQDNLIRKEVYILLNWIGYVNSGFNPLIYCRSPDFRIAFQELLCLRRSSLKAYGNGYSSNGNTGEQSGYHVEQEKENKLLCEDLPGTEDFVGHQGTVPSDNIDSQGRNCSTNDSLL
5-hydroxytryptamine receptor 2A (Homo sapiens), sequence (P28223 whole entry, looked up): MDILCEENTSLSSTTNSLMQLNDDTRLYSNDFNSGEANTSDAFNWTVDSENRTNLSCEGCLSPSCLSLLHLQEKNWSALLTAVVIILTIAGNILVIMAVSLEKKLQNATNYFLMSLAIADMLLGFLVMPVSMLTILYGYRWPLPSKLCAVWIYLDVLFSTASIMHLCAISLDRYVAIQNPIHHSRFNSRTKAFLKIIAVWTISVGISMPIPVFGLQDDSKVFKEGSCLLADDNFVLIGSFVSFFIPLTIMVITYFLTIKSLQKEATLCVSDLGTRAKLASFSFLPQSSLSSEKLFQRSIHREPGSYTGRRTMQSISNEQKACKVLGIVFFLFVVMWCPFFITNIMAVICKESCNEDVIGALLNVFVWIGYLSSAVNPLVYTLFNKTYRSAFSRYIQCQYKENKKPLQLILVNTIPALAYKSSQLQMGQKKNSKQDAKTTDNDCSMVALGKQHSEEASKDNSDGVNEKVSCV
D(2) dopamine receptor (Homo sapiens), sequence (P14416 whole entry, looked up): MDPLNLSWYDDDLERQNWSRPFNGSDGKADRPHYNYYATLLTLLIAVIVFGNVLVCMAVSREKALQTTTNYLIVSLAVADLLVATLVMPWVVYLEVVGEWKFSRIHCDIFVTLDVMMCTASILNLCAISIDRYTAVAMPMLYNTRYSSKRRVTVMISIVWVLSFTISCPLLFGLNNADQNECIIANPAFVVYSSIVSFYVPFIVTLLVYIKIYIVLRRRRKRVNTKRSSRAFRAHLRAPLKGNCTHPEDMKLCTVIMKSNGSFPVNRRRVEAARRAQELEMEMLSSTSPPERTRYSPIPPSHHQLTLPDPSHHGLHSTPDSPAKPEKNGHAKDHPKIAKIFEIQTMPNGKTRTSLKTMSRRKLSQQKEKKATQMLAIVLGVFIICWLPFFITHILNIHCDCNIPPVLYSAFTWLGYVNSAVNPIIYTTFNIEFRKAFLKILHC

Turning to `CCCCn1cc[n+](C)c1C`, the Potency entry in test [1], in test [2], in test [3], in test [4], in [5] and in test [6] was “inactive” in each case. In addition, the Potency result in test [7], in [8], in test [9], in test [10], in test [11] and in test [12] was “inactive” throughout. The Potency entry in [13], in [14], in test [15], in [16], in test [17] and in test [18] was “inactive” each time.
Consider `c1ccc2sc(SNC3CCCCC3)nc2c1`, for which the Potency result in test [1], in test [3], in test [4], in [5], in [6] and in test [7] was “inactive” each time. In addition, the Potency result in [8], in test [9], in [10], in [11], in [12] and in [13] was “inactive” in each case. In addition, the Potency result in test [14], in test [15], in test [17] and in test [18] was “inactive” throughout. Moreover, in [2], the Potency was 53.9 µM (active) and 61.1 µM (active).
Regarding `CN(C)[C@@H]1C(=O)C(C(N)=O)=C(O)[C@@]2(O)C(=O)C3=C(O)c4c(O)cccc4[C@@](C)(O)[C@H]3[C@H](O)[C@@H]12`, the Potency result in test [1], in test [2], in [3], in test [4], in [5] and in test [6] was “inactive” in each case. For the same molecule, the Potency entry in [7], in [8], in test [9], in test [10], in test [11] and in test [12] was “inactive” throughout. For the same molecule, the Potency entry in test [13], in [14], in [15], in test [16], in [17] and in test [18] was “inactive” throughout.
As to `O=C1C2(Cl)C3(Cl)C4(Cl)C(Cl)(Cl)C5(Cl)C3(Cl)C1(Cl)C5(Cl)C24Cl` (stereo not given), the Potency in test [1] was 19 µM (active) and 29.3 µM (active); in [3] it was 38.3 µM (active); in [6], 31.9 µM (active) and inactive; in [7], 45 µM (active); in test [10], 54 µM (active) and 46.9 µM (active); in [11], 29.3 µM (active) and 20.2 µM (active). In addition, the Potency result in test [2], in test [4], in test [5], in test [19], in test [15] and in test [17] was “inactive” throughout.
For the molecule `CNC(=O)O/N=C/C(C)(C)S(C)(=O)=O`, the Potency entry in test [1], in [2], in test [3], in test [4], in test [5] and in test [6] was “inactive” throughout. The Potency entry in test [7], in [8], in [20], in test [9], in test [10] and in test [11] was “inactive” each time. For the same molecule, the Potency result in test [12], in [13], in test [14], in test [15], in test [16] and in test [17] was “inactive” each time. For the same molecule, in [18], the Potency result was “inactive”.
For `O=P(OCC(Br)CBr)(OCC(Br)CBr)OCC(Br)CBr` (stereo not given), the Potency result in test [1], in [2], in test [3], in [4], in test [5] and in test [19] was “inactive” in each case. In addition, the Potency entry in [6], in test [7], in test [8], in [20], in test [10] and in test [11] was “inactive” in each case. The Potency result in [12], in test [14], in test [15], in test [17] and in [18] was “inactive” in each case.
For `N#Cc1cccnc1`, the Potency entry in test [1], in [2], in test [3], in [4], in [5] and in test [6] was “inactive” throughout. Moreover, the Potency result in [7], in test [8], in test [9], in [10], in test [11] and in test [12] was “inactive” each time. The Potency entry in [13], in [14], in test [15] and in test [17] was “inactive” each time.
On to `O=S(=O)(Cl)Cl`, for which the Potency entry in [1], in [2], in test [3], in [4], in test [5] and in [19] was “inactive” in each case. Besides, the Potency result in [6], in test [7], in test [8], in test [20], in test [9] and in [10] was “inactive” each time. Also, the Potency result in test [11], in test [12], in [14], in [15], in test [17] and in test [18] was “inactive” in each case.
